KB-3-1 cytotox: KB-3-1 parental cell cytotoxicity | KB-3-1 viability, CellTiter-Glo ATP luminescence, 72 h | 400,000 tested, 1.4% active | Potency, µM (highest dose often 46.1 µM), actives largely listed as cytotoxic; note: % is set by controls: 0 for no effect and ±100 for the full control effect; nearly all actives have a fitted effect of over 60% in size
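Parental KB-3-1 viability, qHTS format: 72 h compound exposure, 37 °C; CellTiter-Glo; media-only wells and DMSO plates as controls; concentration-effect fits on corrected data.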
HT1080 IDH1KD tx: toxicity to HT-1080 IDH1 knockdown cells (counter line); HT-1080 IDH1 knockdown viability, ATP luminescence, 48 h; Potency, µM (titrated, usually from 46.1 µM), for the others: at the top dose activity, negative = toxicity, most hits filed as cytotoxic; 360,000 tested, 2% active;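 note: 0% = DMSO wells and -100% = cell-free medium wells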
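Using the IDH1-knockdown HT-1080 line run in the same batch and compound series as the NT line, viability after 48 h at 37 °C was determined by CellTiter-Glo luminescence and expressed as % activity.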
ATXN viability: viability counter-screen for ATXN expression inhibitors; S2 cells (HEK-293 line with an ATXN2-luciferase reporter) viability, CellTiter-Fluor protease fluorescence, 24 h; Potency, µM (titrated, usually from 56.7 µM), actives largely listed as cytotoxic; 400,000 tested, 0.49% active; note: nearly all actives have a fitted effect of over 40% in size
KB-V1 MDR tox: kills drug-selected multidrug resistant KB-V1 cells. KB-V1 MDR cells viability, CellTiter-Glo, 72 h. Potency, µM (doses to about 46.1 µM), actives largely listed as cytotoxic. 400,000 tested, 3.4% active. AID 1347076; note: % is set by controls: 0 for no effect and ±100 for the full control effect; nearly all actives have a fitted effect of over 60% in size
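Cells of the MDR subline KB-V1 are plated, dosed with compound at multiple concentrations, and incubated 72 h at 37 degrees C; CellTiter-Glo is then added and luminescence read after 10 min.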
ATXN2 expr inh: ATXN2 expression inhibition | Potency, µM (titrated, usually from 57 µM), inactives show at the top dose activity change, negative = inhibition, most hits filed as inhibitors | HEK-293 ATXN2-luciferase reporter, luminescence, 24 h | 360,000 tested, 0.72% active; note: % is set by controls: 0 for no effect and ±100 for the full control effect; nearly all actives have a fitted effect of over 55% in size
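qHTS (up to 57 uM final) was run with 24 h compound exposure of reporter cells at 37 °C. Each well was multiplexed: SteadyGlo luminescence measured ATXN2-luciferase expression after a fluorogenic Gly-Phe-AFC viability readout (25 uM final).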
HT1080NT lethal: kills 2HG-producing HT-1080-NT fibrosarcoma cells. HT-1080-NT fibrosarcoma viability, CellTiter-Glo ATP luminescence, 48 h. Potency, µM (titrated, usually from 46.1 µM), inactives show top-dose activity, negative = less viability, most hits filed as cytotoxic. 360,000 tested, 1.6% active;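 note: NT is the 2HG producing partner of a matched IDH1 knockdown line; 0% = DMSO-treated cells and -100% = media-only wells without cells; nearly all actives have a fitted effect of over 55% in size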
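Fibrosarcoma NT cells, 750 per well in 5% FBS RPMI, were exposed to compound for 48 hours. Viability: CellTiter-Glo luminescence.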
Numbers without * were called inactive; i = inactive; u = inconclusive; x = no result shown; [ ] = dose if it differs, or a comment. The list is not random: actives were taken first. Their share in the collection is about 6.2%. Calls come from the whole dose curve; as a rule, active = well fitted curve in the direction sought with a large enough effect; inconclusive = small, poorly fitted or top-dose-only effect, or another doubt; inactive = no such curve, though single readings can be large; an effect the other way counts as inactive or inconclusive. Potency is the fitted concentration of half-maximal effect.

SMILES | KB-3-1 cytotox | HT1080 IDH1KD tx | ATXN viability | KB-V1 MDR tox | ATXN2 expr inh | HT1080NT lethal
Cc1ccc(NC(=O)c2ccc3c(c2)NC(=O)c2ccccc2S3)cc1 | 6.5µM* | x | u | 9.2µM* | -39% | x
CNCc1ccccc1Sc1ccc(O)c(O)c1 | i | u | i | 23µM* | -29% | -11%
Cc1nc2ccccc2n1CC(O)Cn1c2ccccc2c2ccccc21 (stereo unspecified) | 18µM* | -13% | u | u | u | -6%
O=Cc1sc(Nc2ccccc2)nc1Cl | i | -13% | i | u | -11% | -20%
c1ccc2c(Nc3nnc(-c4ccncc4)s3)cccc2c1 | i | -7% | i | 15µM* | 62% | 4%
Cc1cc(C)cc(OCC(=O)N(Cc2ccc(Cl)cc2)C2CCS(=O)(=O)C2)c1 (stereo unspecified) | i | x | i | i | 2% | x
CN1c2ccccc2C(C)(C)[C@]12C=Cc1cc(O)ccc1O2 | u | 18µM* | u | i | -14% | u
Cc1ccc(S(=O)(=O)N2CCN(c3ccccc3)CC2)s1 | i | 1% | u | i | x | 0%
C#CCOCCOCCOCCNc1nc(N2CCN(C(=O)CCCCCCCCCCNC(=O)Cn3cc(CCCCCN)nn3)CC2)nc(N2CCN(C(=O)CCCCCCCCCCNC(=O)Cn3cc(C[C@@H](C)O)nn3)CC2)n1 | i | u | i | i | -15% | u
CCCn1c2ccccc2c2cnn(CC(=O)NCCCN3CCN(c4ccccc4)CC3)c(=O)c21 | i | u | u | i | u | 18µM*
CCc1nc2ccc(C(=O)NCc3ccccc3OC)cn2c1N(CC)Cc1cccc(Br)c1 | u | u | u | 16µM* | 0% | u
Cc1c(C(=O)NCC(C)(C)N2CCOCC2)cnn1-c1nccc(-c2cccs2)n1 | x | x | i | x | x | x
Cc1cccc(-n2nnnc2SCn2nnc3ccccc3c2=O)c1 | i | -5% | i | 13µM* | 23% | 6%
O=S(=O)(c1ccc(F)cc1)N(CCO)CC(O)Cn1c2ccccc2c2ccccc21 (stereo unspecified) | i | 18µM* | i | 23µM* | -22% | u
O=C(NCC(c1cccnc1)N1CCN(c2ccccc2)CC1)C1CCCCC1 (stereo unspecified) | i | -3% | i | 21µM* | -1% | 0%
CCn1cc(C(=O)NCCCOC)c(=O)c2cc(S(=O)(=O)N3CCc4ccccc4C3)ccc21 | i | x | i | i | -2% | x
COc1cc(OC)cc(C(=O)Nc2ccc3nc4n(c(=O)c3c2)CCCC4)c1 | i | 0% | i | i | x | -14%
O=S(=O)(c1ccc2ncccc2c1)N1CCN(c2nc(-c3cccs3)nc3ccccc23)CC1 | x | 7% | x | x | x | 3%
CC(C)(C)NNC(=S)Nc1cccc(C(F)(F)F)c1 | i | 10µM* | i | i | u | -22%
COc1ccc(N(CC(=O)Nc2cccc(C)c2C)S(=O)(=O)c2c(C)n[nH]c2C)cc1 | i | 4% | u | 18µM* | -2% | -16%
O=S(=O)(c1cccc(-c2nc3ccccc3s2)c1)N1CCOCC1 | u | -7% | i | 16µM* | 2% | -8%
COc1ccc(N=C2S/C(=C\c3ccco3)C(=O)N2CC(C)C)cc1 | i | 12% | i | i | -14% | 7%
Cc1ccc([N+](=O)[O-])cc1CN1CCN(c2ncc(Cc3ccccc3)cn2)CC1 | u | u | x | u | x | -15%
Brc1ccc(C2=Nn3c(nnc3-c3n[nH]c4c3CCC4)SC2)cc1 | 0.33µM* | 0.65µM* | u | 1.2µM* | -5% | 1.2µM*
CCOC(=O)c1c(CSc2nc(C)cc(C)c2C#N)n(C)c2cc(Br)c(OC(C)=O)cc12 | u | 5% | i | u | u | u
SMILES | KB-3-1 cytotox | HT1080 IDH1KD tx | ATXN viability | KB-V1 MDR tox | ATXN2 expr inh | HT1080NT lethal
COc1ccc(NS(=O)(=O)c2ccc(N3CCOCC3)c(NC(=O)C(C)C)c2)cc1 | u | -9% | i | 18µM* | -22% | -11%
CCOc1ccc2nc(N3C(=O)CNC3=S)sc2c1 | i | -1% | x | u | u | -17%
COc1ccc(-c2nc3ccccc3o2)cc1NC(=O)c1ccc(-c2cccc(Cl)c2C)o1 | i | x | i | i | 0% | x
CCCCCCCCN1C(=O)[C@H](CC(=O)N2CCSCC2)C[C@@]2(C(=O)OC)CC(C)(C)CC=C12 | i | u | x | u | x | u
O=C1CN(C(=O)Cn2ncc(Cl)c(Cl)c2=O)c2ccccc2N1 | u | 4.1µM* | u | u | u | 4.6µM*
O=c1cc(/C=C/c2cccs2)[nH]c2ccccc12 | u | 7.1µM* | i | u | 18% | -23%[9.24 µM]
O=C(Nc1ccc2oc(-c3ccc4ccccc4c3)nc2c1)c1ccc2c(c1)OCCO2 | i | u | u | 2.6µM* | u | u
Cc1nnc(NC(=O)C2CC(=O)N(c3ccc4c(c3)OCCO4)C2)s1 (stereo unspecified) | i | 0% | i | u | 7% | 1%
COc1ccc(C2CC(=O)N(Cc3cccc(C)c3)c3c2c(C)nn3-c2nc(C)cc(C)n2)c(OC)c1 (stereo unspecified) | i | x | i | i | -2% | x
Cc1cc(N2CCN(C(C(=O)NC3CCCC3)c3ccc(-c4ccccc4)cc3)CC2)c2ccccc2n1 (stereo unspecified) | u | -17% | x | 21µM* | x | -27%
COc1ccc(CCNC(=O)C(C)n2c(=O)cc(C(F)(F)F)c3c(C)nn(C)c32)cc1OC (stereo unspecified) | i | x | i | i | -19% | x
CCCCOC(=O)c1cc(=O)[nH]c2ccccc12 | i | -3% | i | 5.8µM* | 14% | 9%
CN(C)CCCN(C(=O)c1cccs1)c1nc(-c2ccccc2)cs1 | i | u | i | 9.2µM* | -9% | u
Cc1ccccc1NC(=O)CSc1nnc(-c2cccs2)o1 | i | x | i | i | 20% | x
CCCC(O)(c1ccc(OC)cc1)C(CN1CCOCC1)c1ccc(Cl)cc1 (stereo unspecified) | u | u | i | u | x | u
CCc1ccc2nc3nc(C)cc(C)c3c(N)c2c1 | i | 13µM* | x | 21µM* | u | u
O=C(C[n+]1ccncc1)c1ccc2ccccc2c1 | u | x | x | i | x | x
O=C(NCCO)c1cn(C2CCN(Cc3c(F)cccc3Cl)CC2)nn1 | x | x | i | x | x | x
Cc1oc(-c2ccccc2F)nc1Cn1c(SCc2ccccc2F)nc2ccncc21 | i | x | u | i | u | x
COc1ccc(NC(=O)CN(C)C(=O)CC2CCCC2)cc1 | i | 2% | i | i | -15% | -1%
Cc1c(N2C(=O)/C(=C/c3ccccc3)SC2=S)c(=O)n(-c2ccccc2)n1C | i | u | i | i | 2% | u

Screening results (PubChem)
